Reference: PubChem BioAssay
The source made the active and inactive calls. Unless noted, no rule for the calls is given here.

Legend:
[1] = anti-His antibody binders, primary screen, artefact control for SMM control protein annotation, biochemical, small-molecule microarray, 635 nm fluorescence (AID 1128); conditions: anti-His Alexa647 antibody binding, higher = more signal;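 also: score merges feature fluorescence with signal-to-noise for each printed compound spot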
[2] = tested on: Human papillomavirus type 1a E7 protein (residues 1-88); test: HPV1a E7 small-molecule binders, primary screen, biochemical, small-molecule microarray, residues 1-88, 635 nm (AID 1129); conditions: small-molecule microarray binding, fluorescence 635 nm; higher = more signal
[3] = target: Focal adhesion kinase 1 (Homo sapiens) (UniProt Q05397); test: small-molecule microarray binders of FAK, primary screen, biochemical, 635/667 nm fluorescence, BSA, DTT (AID 1130); conditions: PTK2 binding, 635 nm fluorescence, higher = more signal;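 also: composite of spot emission at 667 nm and signal to noise over triplicate slides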
[4] = tested on: Fibrinogen (Alexa647-labelled); test: fibrinogen binders on compound microarrays, profiling panel, artefact control for SMM control-protein annotation, biochemical, small-molecule microarray, 635/667 nm fluorescence (AID 1131); conditions: fibrinogen-A647 binding fluorescence, higher = more signal;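 also: z-score merges 667 nm fluorescence with per-spot signal-to-noise over triplicate slides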
[5] = target: Follistatin (Homo sapiens) (UniProt P19883); test: follistatin binders on small-molecule microarrays, primary screen, biochemical, small-molecule microarray, 635/667 nm fluorescence (AID 1132); conditions: FST binding, 635 nm fluorescence, higher = more signal
[6] = target: Fibroblast growth factor 2 (Homo sapiens) (UniProt P09038); test: FGF2 binders on small-molecule microarrays, primary screen, biochemical, small-molecule microarray, 635/667 nm fluorescence (AID 1133); conditions: small-molecule microarray binding, FGF2, fluorescence 635/667; higher = more signal
[7] = mitochondrial membrane potential change in A549 cells, profiling panel, cell-based, JC-1 fluorescence, basal, 24 h, 100 nL (AID 1138); conditions: higher = more signal;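 also: A549 lung adenocarcinoma cells under basal conditions with no added stimulus; test concentration not given here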
[8] = tested on: Lefty1; test: Lefty1 binders on small-molecule microarrays, primary screen, biochemical, small-molecule microarray, 635/667 nm fluorescence (AID 1139); conditions: small-molecule microarray binding, fluorescence 635/667; higher = more signal
[9] = tested on: wheat germ agglutinin (Triticum aestivum), Alexa647-labelled; test: wheat germ agglutinin binders on compound microarrays, profiling panel, artefact control for SMM control-protein annotation, biochemical, small-molecule microarray, 635/667 nm fluorescence (AID 1140); conditions: WGA-A647 binding, 635 nm fluorescence, higher = more signal;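 also: score merges 667 nm feature emission with signal to noise over triplicate slides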
[10] = target: Luciferin 4-monooxygenase (Photinus pyralis) (UniProt P08659); test: firefly luciferase enzyme inhibitors, primary screen, biochemical, luminescence, purified enzyme, 2006 set (AID 1141); conditions: SteadyGlo luminescence, 30 min, higher = more signal, called active from +8 up or from −8 down;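 also: cell-free assay with purified firefly luciferase at 100 ng per well in PBS; test concentration not given here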
[11] = tested on: Wnt5a (protein binding on small-molecule microarray); test: Wnt5a binders on small-molecule microarray, primary screen, biophysical, 635/667 nm fluorescence (AID 1142); conditions: 635 nm fluorescence, higher = more signal;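 also: fluorescence read at 667 nm with signal to noise per printed feature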
[12] = cell viability in Huh7 cells, primary screen, cytotoxicity control for HCV replication inhibitor project, CellTiter-Glo luminescence, basal, 48 h (AID 1143); conditions: Huh7 HCV replicon, higher = more signal, called active from +8 up or from −8 down;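 also: Huh7 hepatoma cells carrying a hepatitis C replication reporter with no stimulus; test concentration not given here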
[13] = P. aeruginosa biofilm formation inhibitors, primary screen, PAO1 strain, BacTiter-Glo luminescence, LB-PBS (AID 1144); conditions: 12 h, higher = more signal
[14] = CREB reporter modulators without forskolin, primary screen, cell-based, PC12, CRE-LacZ reporter, unstimulated (AID 1145); conditions: no forskolin, luminescence, 4.5 h, higher = more signal, called active from +8 up or from −8 down
[15] = CREB reporter modulators under forskolin, primary screen, cell-based, PC12, CRE-LacZ reporter, forskolin-stimulated (AID 1146); conditions: luminescence, 4.5 h, higher = more signal, called active from +8 up or from −8 down;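 also: PC12 cells with 6xCRE LacZ reporter stimulated by forskolin 10 µM; beta-galactosidase reporter signal reflecting CREB driven transcription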
[16] = target: Streptavidin (Streptomyces avidinii) (UniProt P22629); test: streptavidin binders on small-molecule microarray, primary screen, artefact control for SMM compound annotation, biophysical, 635/667 nm fluorescence (AID 1147); conditions: streptavidin binding, higher = more signal;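 also: signal reflects streptavidin binding to arrayed compounds as a control protein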
[17] = small-molecule binders of probe aInhba, primary screen, biochemical, small-molecule microarray, 635/667 nm fluorescence (AID 1148); conditions: higher = more signal;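 also: score merges 667nm spot fluorescence with signal-to-noise for antibody binding to printed compounds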
[18] = target: Torsin-1A (Homo sapiens) (UniProt O14656); test: torsin A binders from cell lysate, primary screen, small-molecule microarray, wild-type, 635/667 nm (AID 1149); conditions: COS7 hTOR1A-WT lysate, 635 nm fluorescence, higher = more signal
[19] = target: Torsin-1A (Homo sapiens) (UniProt O14656); test: small-molecule binders of mutant TOR1A in lysate, primary screen, cell lysate, small-molecule microarray, COS7 lysate, 635/667 nm fluorescence (AID 1150); conditions: COS7 hTOR1A mutant lysate, 635 nm fluorescence, higher = more signal;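 also: score pools 667 nm emission and signal to noise measuring lysate protein binding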
[20] = tested on: Sonic hedgehog protein (Shh); test: small-molecule binders of Shh protein, primary screen, biochemical, small-molecule microarray, 635/667 nm fluorescence (AID 1151); conditions: small-molecule microarray binding, 635 nm fluorescence; higher = more signal;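 also: Shh protein binding to compounds spotted on small-molecule microarray slides; score combines spot fluorescence intensity with signal-to-noise across triplicate slides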

Chain of Luciferin 4-monooxygenase (Photinus pyralis) (P08659 whole entry, looked up): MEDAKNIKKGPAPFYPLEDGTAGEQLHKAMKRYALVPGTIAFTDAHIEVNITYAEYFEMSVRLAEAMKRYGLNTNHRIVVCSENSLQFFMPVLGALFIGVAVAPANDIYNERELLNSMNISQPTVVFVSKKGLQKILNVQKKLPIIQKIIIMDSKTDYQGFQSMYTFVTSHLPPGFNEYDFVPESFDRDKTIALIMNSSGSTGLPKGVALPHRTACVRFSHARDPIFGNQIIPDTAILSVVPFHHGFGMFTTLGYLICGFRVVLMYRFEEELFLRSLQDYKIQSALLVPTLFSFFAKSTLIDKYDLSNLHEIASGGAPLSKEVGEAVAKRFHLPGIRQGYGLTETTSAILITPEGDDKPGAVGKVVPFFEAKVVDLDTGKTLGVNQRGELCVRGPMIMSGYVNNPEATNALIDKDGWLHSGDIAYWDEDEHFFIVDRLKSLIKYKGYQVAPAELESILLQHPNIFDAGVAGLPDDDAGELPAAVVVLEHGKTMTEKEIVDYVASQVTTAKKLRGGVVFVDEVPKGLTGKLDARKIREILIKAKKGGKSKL
Chain of Torsin-1A (Homo sapiens) (O14656 whole entry, looked up): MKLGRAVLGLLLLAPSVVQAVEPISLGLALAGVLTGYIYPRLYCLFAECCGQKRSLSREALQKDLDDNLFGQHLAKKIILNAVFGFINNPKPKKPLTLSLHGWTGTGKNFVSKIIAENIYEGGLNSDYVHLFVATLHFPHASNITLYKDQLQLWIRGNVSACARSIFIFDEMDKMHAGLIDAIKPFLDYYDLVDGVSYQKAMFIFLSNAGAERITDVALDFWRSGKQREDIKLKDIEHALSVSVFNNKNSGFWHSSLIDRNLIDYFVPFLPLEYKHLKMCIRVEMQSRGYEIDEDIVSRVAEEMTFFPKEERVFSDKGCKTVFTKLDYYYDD
Chain of Streptavidin (Streptomyces avidinii) (P22629 whole entry, looked up): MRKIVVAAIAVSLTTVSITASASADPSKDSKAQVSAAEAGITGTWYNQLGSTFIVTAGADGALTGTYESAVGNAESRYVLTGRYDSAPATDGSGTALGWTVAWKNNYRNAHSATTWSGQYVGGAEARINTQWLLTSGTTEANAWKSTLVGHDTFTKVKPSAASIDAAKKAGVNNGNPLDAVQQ
Chain of Fibroblast growth factor 2 (Homo sapiens) (P09038 whole entry, looked up): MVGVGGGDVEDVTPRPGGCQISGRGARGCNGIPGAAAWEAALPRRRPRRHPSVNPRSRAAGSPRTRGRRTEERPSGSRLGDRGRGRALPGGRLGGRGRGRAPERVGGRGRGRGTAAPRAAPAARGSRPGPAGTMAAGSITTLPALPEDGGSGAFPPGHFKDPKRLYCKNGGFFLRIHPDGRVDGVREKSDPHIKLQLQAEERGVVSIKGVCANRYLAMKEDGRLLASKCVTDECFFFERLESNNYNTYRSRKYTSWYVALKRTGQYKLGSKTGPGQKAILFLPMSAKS
Chain of Focal adhesion kinase 1 (Homo sapiens) (Q05397 whole entry, looked up): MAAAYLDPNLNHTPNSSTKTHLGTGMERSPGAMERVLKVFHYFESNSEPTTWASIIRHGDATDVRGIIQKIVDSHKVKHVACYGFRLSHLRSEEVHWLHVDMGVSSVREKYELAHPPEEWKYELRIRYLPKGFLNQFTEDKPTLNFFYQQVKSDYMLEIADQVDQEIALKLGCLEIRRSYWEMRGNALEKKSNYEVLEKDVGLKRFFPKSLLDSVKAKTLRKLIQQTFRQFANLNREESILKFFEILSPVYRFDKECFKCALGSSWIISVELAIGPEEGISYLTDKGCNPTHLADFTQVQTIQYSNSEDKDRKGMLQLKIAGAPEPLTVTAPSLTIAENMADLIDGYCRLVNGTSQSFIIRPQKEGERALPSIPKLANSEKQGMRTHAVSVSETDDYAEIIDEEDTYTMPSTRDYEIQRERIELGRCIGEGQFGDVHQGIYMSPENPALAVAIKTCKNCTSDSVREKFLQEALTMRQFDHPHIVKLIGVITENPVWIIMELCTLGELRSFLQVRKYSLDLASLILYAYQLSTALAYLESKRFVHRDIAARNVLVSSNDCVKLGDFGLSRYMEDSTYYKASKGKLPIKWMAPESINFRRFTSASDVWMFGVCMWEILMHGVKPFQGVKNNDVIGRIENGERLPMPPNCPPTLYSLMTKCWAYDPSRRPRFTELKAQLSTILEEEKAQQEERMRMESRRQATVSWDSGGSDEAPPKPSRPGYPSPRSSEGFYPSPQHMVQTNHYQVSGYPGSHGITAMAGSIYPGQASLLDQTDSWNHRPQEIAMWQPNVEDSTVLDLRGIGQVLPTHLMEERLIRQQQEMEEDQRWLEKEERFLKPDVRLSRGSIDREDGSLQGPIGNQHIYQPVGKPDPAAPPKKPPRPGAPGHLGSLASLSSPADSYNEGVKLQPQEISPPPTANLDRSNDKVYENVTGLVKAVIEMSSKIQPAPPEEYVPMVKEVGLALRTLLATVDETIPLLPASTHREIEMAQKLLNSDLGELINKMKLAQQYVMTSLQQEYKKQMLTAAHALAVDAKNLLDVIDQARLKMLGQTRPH
Chain of Follistatin (Homo sapiens) (P19883 whole entry, looked up): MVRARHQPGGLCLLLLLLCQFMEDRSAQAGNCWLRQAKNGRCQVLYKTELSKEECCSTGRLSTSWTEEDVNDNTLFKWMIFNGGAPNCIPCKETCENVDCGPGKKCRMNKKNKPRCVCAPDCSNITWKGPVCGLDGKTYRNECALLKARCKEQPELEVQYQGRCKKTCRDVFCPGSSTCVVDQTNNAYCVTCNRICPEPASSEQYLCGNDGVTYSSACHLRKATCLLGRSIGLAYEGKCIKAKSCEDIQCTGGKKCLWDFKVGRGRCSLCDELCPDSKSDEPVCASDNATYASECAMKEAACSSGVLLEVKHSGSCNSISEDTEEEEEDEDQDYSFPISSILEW

SMILES | composite z-score [1] | composite z-score [2] | composite z-score [3] | composite z-score [4] | composite z-score [5] | composite z-score [6] | z-score [7] | composite z-score [8] | composite z-score [9] | z-score [10] | composite z-score [11] | z-score [12] | z-score [13] | z-score [14] | z-score [15] | composite z-score [16] | composite z-score [17] | composite z-score [18] | composite z-score [19] | composite z-score [20]
Cc1cc(C)cc(N2C(=O)CSC2c2cccc([N+](=O)[O-])c2)c1 (stereo not given) | 2.27 | 1.22 | 1.55 | 1.03 | 0.45 | 0.963 | 0.492 | 1.53 | 1.1 | -0.992 (inactive) | 0.423 | -0.894 (inactive) | 0.75 (inactive) | -0.438 (inactive) | -1.04 (inactive) | 1.2 | 0.0506 | 0.337 | 0.526 | 0.899
CN(C)C(=O)[C@@]1(CCS(=O)(=O)c2ccccc2)N=C(c2ccc(OCCCO)cc2)O[C@H]1c1ccccc1 | 2.36 | 1.23 | 0.365 | 0.983 | 1.02 | -0.663 | 0.635 | -0.502 | 1.18 | -0.525 (inactive) | 0.543 | -3.07 (inactive) | 1.02 (inactive) | 0.652 (inactive) | -0.481 (inactive) | 0.926 | 0.0155 | 1.05 | 0.548 | -1.01
CCCNC(=O)[C@@]1(c2ccc([N+](=O)[O-])cc2)CC(=O)N(C2CCCCC2)[C@@H]1c1ccc(CO)cc1 | 1.86 | 1.24 | 0.548 | 0.831 | 1.24 | 1.66 | 1.34 | 0.344 | 0.533 | -0.92 (inactive) | -0.0471 | -1.83 (inactive) | 0.812 (inactive) | 0.324 (inactive) | -0.775 (inactive) | 0.206 | 0.138 | 0.0388 | 0.455 | 0.511
CCOc1cc(C(O)C2C=CC3C(=O)N(c4ccccc4)C(=O)C3N2Nc2ccc(C#N)cc2)ccc1O (stereo not given) | 1.29 | 0.161 | 0.471 | 0.961 | 0.765 | -0.667 | -0.00105 | 0.113 | 0.961 | -0.519 (inactive) | -0.162 | 0.423 (inactive) | -0.485 (inactive) | -0.525 (inactive) | 0.201 (inactive) | 0.999 | 0.288 | 0.258 | 0.115 | -0.373
CC(C)C(=C=CC[C@H](O)c1cccc(OCCO)c1)C[C@H](O)c1cc(Cl)cc(Cl)c1O | -0.397 | 0.637 | 0.295 | 0.713 | 1.31 | 0.484 | 0.487 | 1.3 | 0.628 | -0.316 (inactive) | 0.255 | -0.254 (inactive) | -1.02 (inactive) | 5.53 (inactive) | 0.813 (inactive) | 0.092 | -0.116 | 0.605 | -0.356 | 1.95
CCCCCCCCCCC(O)C1C=CC2C(=O)N(C)C(=O)C2N1Nc1ccc([N+](=O)[O-])cc1[N+](=O)[O-] (stereo not given) | 1.38 | 1.21 | 0.851 | 0.949 | 0.0686 | -0.597 | 1.68 | -0.524 | 1 | 0.581 (inactive) | 0.218 | -0.646 (inactive) | 0.322 (inactive) | 0.44 (inactive) | 0.932 (inactive) | 1.12 | 0.211 | -0.257 | 0.565 | -0.412
[N-]=[N+]=NCc1ccccc1[C@@H]1OC(c2ccc(OCCCO)cc2)=N[C@]1(CCS(=O)(=O)c1ccccc1)C(=O)NCC(O)CO (stereo not given in full) | 2.39 | 1.28 | 0.546 | 1.03 | 1.29 | 1.05 | -0.145 | 0.171 | 1.16 | -1.93 (inactive) | 0.541 | -0.866 (inactive) | -0.701 (inactive) | 1.71 (inactive) | -1.17 (inactive) | 0.962 | 0.0073 | 1.05 | 1.36 | 0.0169
COCCCNC(=O)[C@@]1(Sc2ccc(C)cc2)CC(=O)N(C2CCCCC2)[C@@H]1c1ccc(CO)cc1 | 0.624 | -0.454 | 0.647 | -1.08 | -0.441 | -0.511 | -0.227 | -1.63 | -0.361 | 0.545 (inactive) | 0.0421 | -0.0515 (inactive) | -0.319 (inactive) | 0.118 (inactive) | 1.7 (inactive) | -0.749 | -0.154 | -1.51 | -0.424 | -0.911
CCOC(=O)[C@H]1[C@@H]2C(=O)N3CCC[C@H]3[C@H](O[Si](C(C)C)(C(C)C)C(C)C)[C@H]2C=C2CCN(S(=O)(=O)c3ccc(C)cc3)C[C@H]21 | 0.173 | 0.837 | -0.268 | 0.938 | 0.727 | 0.143 | 1.8 | 0.672 | 0.255 | -0.404 (inactive) | 0.0328 | -5.75 (inactive) | 0.426 (inactive) | 0.673 (inactive) | 0.986 (inactive) | 1.03 | -0.0468 | 0.353 | 0.163 | 1.58
